{
  "source": "PubChem BioAssay AID720517",
  "about": "(National Center for Advancing Translational Sciences (NCATS), 2013)",
  "note": "Results filed as inconclusive are left out. Entries that show only a call come without a potency. Active and inactive are the calls of the source. The call rests on the fitted dose curve; in most records, active means well fitted activation curve with a large enough effect; inconclusive means small, poorly fitted or top-dose-only effect; inactive means flat fitted curve, though single readings scatter.",
  "data": [
    {"test": "qHTS for Inhibitors of Cell Surface uPA Generation: FP59 Counterscreen for Cherry-picked Compounds", "conditions": "FP59 anthrax toxin cytotoxicity counterscreen, cells; series mostly up to 115 µM", "values": [
      {"smiles": "CCc1nccn1CCC(=O)N1CCc2c([nH]c3ccccc23)C1CC(C)C", "note": "(configuration not stated)", "Potency": "inactive"},
      {"smiles": "Nc1nc2ccc(Br)cc2o1", "Potency": "inactive"},
      {"smiles": "COc1ccc(Cc2nnc(NC(=O)Nc3ccc(F)cc3)s2)cc1", "Potency": "inactive"},
      {"smiles": "CCN(CC(=O)NCc1ccc(F)cc1)CC(=O)Nc1ccccc1-c1ccccc1", "Potency": "inactive"},
      {"smiles": "Fc1ccc(N2CCN(c3nc(CN4CCOCC4)nc4scc(-c5ccccc5)c34)CC2)cc1", "Potency": "inactive"},
      {"smiles": "Cc1cccc(N2C(=O)c3cccc(Oc4ccc(Cl)cc4)c3C2=O)c1", "Potency": "inactive"},
      {"smiles": "O=C(OCC(=O)N1CCOCC1)c1c(Cl)ccc(Cl)c1Cl", "Potency": "inactive"},
      {"smiles": "O=C(Nc1cccc(-c2nn[nH]n2)c1)c1ccc(Cl)s1", "Potency": "inactive"},
      {"smiles": "Cc1cccc(N2C(=O)N3[C@H](c4ccc(F)cc4)[C@@H]4C(=O)N(C5CCCCC5)C(=O)[C@@H]4[C@]3(Cc3ccc(Cl)cc3)C2=O)c1", "Potency": "inactive"},
      {"smiles": "CCC1=NN(C(=O)C(=O)Nc2ccc(OC)cc2)C(O)(C(F)(F)F)C1", "note": "(configuration not stated)", "Potency": "inactive"},
      {"smiles": "COc1ccccc1NS(=O)(=O)c1cc(NC(=O)CCc2nc3ccccc3c(=O)[nH]2)ccc1C", "Potency": "inactive"},
      {"smiles": "Cc1ccc(C)c(NC(=O)CCN2CCN(c3ccccc3F)CC2)c1", "Potency": "inactive"},
      {"smiles": "COc1ccc(Nc2nc(-c3ccccc3)c(C(=O)Nc3cccnc3)s2)cc1", "Potency": "inactive"},
      {"smiles": "O=C(Cc1ccc(Cl)cc1)c1c[nH]c(C(=O)NCCCn2ccnc2)c1", "Potency": "inactive"},
      {"smiles": "Cc1ccc(NC(=O)CCCn2c(=S)[nH]c3ccsc3c2=O)cc1C", "Potency": "inactive"},
      {"smiles": "Clc1ccc(C2=NN=C3COc4ccccc4N3C2)cc1", "Potency": "inactive"},
      {"smiles": "COCCN(CCOC)c1nc(-c2ccc(C)cc2)nc2ccccc12", "Potency": "inactive"}
    ]}
  ]
}
